# Assay results from PubChem BioAssay.
# The source made the active and inactive calls.
# Experiments:
# [1] = binders of probe aFSTL3 on microarray, primary screen, stem cell growth factor project, biochemical, small-molecule microarray, fluorescence 635/667 (AID 1064); settings: higher = more signal;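 also: measures binding of the biotinylated anti-FSTL3 antibody to printed compounds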
# [2] = binders from COS7 lysate, DM2A8 probe, primary screen, torsin A project, cell lysate, small-molecule microarray, fluorescence 635/667 (AID 1065); settings: higher = more signal, COS7 lysate expressing mutant human TOR1A
# [3] = binders of probe aFGF2 on microarray, primary screen, stem cell growth factor project, biochemical, small-molecule microarray, fluorescence 635/667 (AID 1067); settings: higher = more signal;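 also: measures binding of biotinylated aFGF2 protein to printed compounds on slides; z-score merges feature fluorescence and signal-to-noise across triplicate slides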
# [4] = binders of probe aFGF10 on microarray, primary screen, stem cell growth factor project, biochemical, small-molecule microarray, fluorescence 635/667 (AID 1071); settings: higher = more signal;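 also: score merges 667 nm spot intensity and signal to noise from triplicate slides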
# [5] = target: Neurogenic locus notch homolog protein 2 (Homo sapiens) (UniProt Q04721); test: Notch2 binders on small-molecule microarrays, primary screen, biochemical, small-molecule microarray, 635 nm fluorescence, stem cell growth factors (AID 1073); settings: Notch2 binding, higher = more signal
# Sequence of Neurogenic locus notch homolog protein 2 (Homo sapiens) (Q04721 whole entry, looked up, canonical isoform): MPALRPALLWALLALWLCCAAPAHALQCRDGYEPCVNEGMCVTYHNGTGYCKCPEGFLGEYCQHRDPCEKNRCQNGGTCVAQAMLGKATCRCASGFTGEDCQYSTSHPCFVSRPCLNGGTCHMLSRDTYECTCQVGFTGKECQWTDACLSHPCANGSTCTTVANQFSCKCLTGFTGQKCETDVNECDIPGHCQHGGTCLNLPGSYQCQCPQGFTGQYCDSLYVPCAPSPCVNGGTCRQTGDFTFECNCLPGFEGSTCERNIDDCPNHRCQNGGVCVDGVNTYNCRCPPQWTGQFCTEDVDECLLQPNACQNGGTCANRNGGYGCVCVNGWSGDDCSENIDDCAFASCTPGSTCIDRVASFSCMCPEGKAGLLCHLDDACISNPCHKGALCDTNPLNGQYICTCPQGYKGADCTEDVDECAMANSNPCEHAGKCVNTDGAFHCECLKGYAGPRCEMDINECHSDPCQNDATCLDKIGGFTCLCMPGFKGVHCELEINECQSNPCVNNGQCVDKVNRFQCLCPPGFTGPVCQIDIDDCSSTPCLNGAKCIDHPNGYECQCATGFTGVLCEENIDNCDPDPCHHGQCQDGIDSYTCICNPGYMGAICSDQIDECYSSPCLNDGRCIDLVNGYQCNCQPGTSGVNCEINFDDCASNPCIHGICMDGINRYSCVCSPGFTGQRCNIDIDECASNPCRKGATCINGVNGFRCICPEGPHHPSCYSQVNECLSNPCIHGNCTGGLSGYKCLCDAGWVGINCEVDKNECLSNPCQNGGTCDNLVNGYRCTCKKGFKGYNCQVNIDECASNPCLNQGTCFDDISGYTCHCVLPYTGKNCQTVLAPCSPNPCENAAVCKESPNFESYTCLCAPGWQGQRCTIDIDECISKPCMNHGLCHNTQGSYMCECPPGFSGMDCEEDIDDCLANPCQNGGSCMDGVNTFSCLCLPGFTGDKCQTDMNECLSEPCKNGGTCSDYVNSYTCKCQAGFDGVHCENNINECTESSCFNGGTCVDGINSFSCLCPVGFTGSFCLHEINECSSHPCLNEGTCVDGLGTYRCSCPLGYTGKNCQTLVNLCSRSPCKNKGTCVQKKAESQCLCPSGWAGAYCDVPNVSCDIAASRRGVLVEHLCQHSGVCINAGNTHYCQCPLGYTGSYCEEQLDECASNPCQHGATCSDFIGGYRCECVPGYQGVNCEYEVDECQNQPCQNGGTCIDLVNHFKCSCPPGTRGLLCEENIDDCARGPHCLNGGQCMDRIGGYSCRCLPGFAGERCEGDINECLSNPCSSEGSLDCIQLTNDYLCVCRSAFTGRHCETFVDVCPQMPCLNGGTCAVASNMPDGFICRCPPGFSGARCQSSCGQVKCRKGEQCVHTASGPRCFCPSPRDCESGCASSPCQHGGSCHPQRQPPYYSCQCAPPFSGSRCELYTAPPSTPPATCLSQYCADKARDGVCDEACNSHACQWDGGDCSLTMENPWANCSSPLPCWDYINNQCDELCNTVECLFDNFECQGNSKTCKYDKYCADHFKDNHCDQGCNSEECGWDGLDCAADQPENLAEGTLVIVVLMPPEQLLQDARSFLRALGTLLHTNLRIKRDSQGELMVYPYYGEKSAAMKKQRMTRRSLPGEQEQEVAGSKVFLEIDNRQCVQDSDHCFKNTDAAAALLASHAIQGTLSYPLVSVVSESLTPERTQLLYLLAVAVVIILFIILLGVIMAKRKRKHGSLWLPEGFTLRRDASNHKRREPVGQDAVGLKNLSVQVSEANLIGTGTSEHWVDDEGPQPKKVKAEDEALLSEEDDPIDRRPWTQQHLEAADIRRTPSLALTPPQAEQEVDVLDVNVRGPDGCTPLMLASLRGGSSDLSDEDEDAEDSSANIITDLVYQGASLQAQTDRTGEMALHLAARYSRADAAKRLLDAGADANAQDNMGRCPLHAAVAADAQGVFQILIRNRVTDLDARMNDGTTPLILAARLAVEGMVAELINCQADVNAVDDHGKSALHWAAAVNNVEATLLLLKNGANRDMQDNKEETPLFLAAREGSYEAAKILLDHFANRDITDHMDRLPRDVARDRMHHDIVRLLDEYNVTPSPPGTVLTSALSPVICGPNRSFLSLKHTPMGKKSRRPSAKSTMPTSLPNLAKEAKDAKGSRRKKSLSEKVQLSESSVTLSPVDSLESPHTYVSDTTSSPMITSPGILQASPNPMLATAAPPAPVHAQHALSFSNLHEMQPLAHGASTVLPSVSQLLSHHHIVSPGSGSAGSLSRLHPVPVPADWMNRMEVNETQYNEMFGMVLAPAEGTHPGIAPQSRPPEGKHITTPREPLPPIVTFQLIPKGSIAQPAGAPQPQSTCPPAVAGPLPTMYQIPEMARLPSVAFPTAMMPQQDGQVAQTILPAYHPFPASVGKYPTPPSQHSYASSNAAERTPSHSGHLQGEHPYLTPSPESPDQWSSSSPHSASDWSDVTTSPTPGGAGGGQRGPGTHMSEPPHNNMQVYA
# [6] = target: Pro-neuregulin-1, membrane-bound isoform (Homo sapiens) (UniProt Q02297); test: NRG1 binders on small-molecule microarrays, primary screen, psychiatric disease protein project, biochemical, small-molecule microarray, fluorescence 635/667 (AID 1075); settings: NRG1 binding, 635 nm fluorescence, higher = more signal;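 also: score combines 667 nm spot fluorescence with signal to noise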
# Sequence of Pro-neuregulin-1, membrane-bound isoform (Homo sapiens) (Q02297 whole entry, looked up, the tested form may be a part, canonical isoform): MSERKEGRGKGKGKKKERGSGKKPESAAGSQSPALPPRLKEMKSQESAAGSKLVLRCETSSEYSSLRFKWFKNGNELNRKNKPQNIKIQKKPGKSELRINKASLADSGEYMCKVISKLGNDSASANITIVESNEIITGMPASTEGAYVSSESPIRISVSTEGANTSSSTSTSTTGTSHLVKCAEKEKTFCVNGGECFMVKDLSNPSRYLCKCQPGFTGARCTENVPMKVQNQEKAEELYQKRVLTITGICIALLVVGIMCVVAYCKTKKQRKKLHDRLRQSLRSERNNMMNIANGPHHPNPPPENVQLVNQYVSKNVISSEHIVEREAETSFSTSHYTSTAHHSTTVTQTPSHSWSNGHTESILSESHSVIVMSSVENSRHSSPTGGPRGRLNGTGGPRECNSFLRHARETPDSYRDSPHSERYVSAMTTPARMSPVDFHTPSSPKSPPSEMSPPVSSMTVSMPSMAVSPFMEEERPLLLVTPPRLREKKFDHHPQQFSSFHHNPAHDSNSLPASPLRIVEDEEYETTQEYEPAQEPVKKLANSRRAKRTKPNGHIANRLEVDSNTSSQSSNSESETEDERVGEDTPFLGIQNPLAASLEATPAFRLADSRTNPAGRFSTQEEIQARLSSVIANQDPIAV
# [7] = system: Neuregulin-1 EGF-like domain; test: binders of neuregulin-1 EGF-like domain, primary screen, biochemical, small-molecule microarray, 635 nm fluorescence (AID 1081); settings: small-molecule microarray binding, higher = more signal;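 also: binding of the protein to compounds printed on small-molecule microarray slides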
# [8] = FRG1 promoter luciferase signal modulators, primary screen, FRG1 inhibition for FSHD, cell-based, C2C12 myotubes, firefly/Renilla luciferase, luminescence (AID 1084); settings: higher = more signal, called active from +8 up or from −8 down
# [9] = binders of probe aFST on microarray, primary screen, stem cell growth factor project, biochemical, small-molecule microarray, fluorescence 635/667 (AID 1086); settings: higher = more signal;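 also: score merges 667 nm fluorescence with signal-to-noise of each printed compound spot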
# [10] = binders of probe aHhip on microarray, primary screen, stem cell growth factor project, biochemical, small-molecule microarray, fluorescence 635/667 (AID 1087); settings: higher = more signal;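 also: score merges spot fluorescence at 667nm with spot signal to noise ratio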
SMILES,composite z-score [1],composite z-score [2],composite z-score [3],composite z-score [4],composite z-score [5],composite z-score [6],composite z-score [7],z-score [8],composite z-score [9],composite z-score [10]
O=C1N(Cc2ccccc2)Cc2ccccc2[C@@H]2OC(c3ccc(OCCCO)cc3)=N[C@]12CCS(=O)(=O)c1ccccc1,0.184,-0.0546,0.0247,0.379,1.28,1.48,1.32,-3.35 (inactive),0.297,-0.171
C=C(COC)/C(=C/C[C@H](OC(C)=O)c1ccc(OCCO)cc1)c1cc(C(=O)OC)ccc1OC,-0.391,1.91,-0.1,1.03,0.277,0.697,1.24,-0.658 (inactive),0.0308,-0.476
C=CCOC(=O)[C@H]1[C@@H]2C(=O)O[C@@H](c3ccccc3)[C@@H](c3ccccc3)N2[C@@H](c2ccc(OCCOC(=O)[C@H]3C[C@H]4C(=O)N[C@@H](CCCCNC(C)=O)C(=O)N4[C@H]3c3ccc(O)cc3)cc2)[C@]12C(=O)Nc1ccccc12,-0.0493,0.498,-0.0736,0.0817,0.307,0.285,0.999,-1.15 (inactive),0.352,-0.0994
CN(C)c1ccc(C(O)C2C=CC3C(=O)N(c4ccccc4)C(=O)C3N2Nc2ccc([N+](=O)[O-])cc2)cc1 (stereo not given),0.155,0.456,0.0495,0.551,1.52,1.42,1.14,0.975 (inactive),1.63,0.0373
CCOC(=O)C1=CC[C@@H](c2ccccc2C(F)(F)F)N(S(=O)(=O)c2ccc(C)cc2)[C@H]1c1ccc(C#N)cc1,-0.0042,0.0813,0.0625,0.692,1.36,0.988,1.25,0.852 (inactive),1.11,-0.0024
COCCCNC(=O)[C@]1(CCS(=O)(=O)c2ccccc2)N=C(c2ccc(OCCCO)cc2)O[C@@H]1c1ccccc1N=[N+]=[N-],1.42,0.769,0.263,1.11,0.984,0.977,1.01,4.31 (inactive),1.98,-0.202
O=C1O[C@H](c2ccccc2)[C@H](c2ccccc2)N2[C@H]1[C@@H](C(=O)N1CCN(c3ncccn3)CC1)[C@]1(C(=O)Nc3ccc(C#CC4(O)CCCCCC4)cc31)[C@H]2c1ccc(OCCO)cc1,0.696,0.968,0.0583,1.2,1.52,2.25,1.22,1.8 (inactive),2.45,0.334
C=CCN1Cc2ccccc2[C@H]2OC(c3ccc(OCCCO)cc3)=N[C@@]2(CC=C)C1=O,0.451,0.169,0.0188,-0.177,1.12,1.44,1.42,-2.18 (inactive),0.633,0.0401
COc1ccc([Si](C)(C)[C@H]2[C@H](CC(=O)N(CCO)Cc3ccccc3)O[C@@]3(C(=O)N(Cc4cccc(N5CCOC5=O)c4)c4ccccc43)[C@@H]2C)cc1,-0.243,0.635,-0.0737,0.171,0.0078,1.2,0.974,-0.551 (inactive),-0.0174,0.176
O=C1C=C(c2ccccc2)C(=O)c2ccc([C@H]3Oc4ccccc4S(=O)(=O)N4CCC[C@@H]34)cc21,-0.292,-0.303,-0.116,-0.0019,-0.405,-0.775,-0.87,2.5 (inactive),-0.024,0.0659
CCCCCCc1nc(-c2cc(C)c(OC)c(C)c2)c(C)c2c1[Si](C(C)C)(C(C)C)OC2,-0.0656,0.0489,-0.093,-0.0949,0.0241,-0.391,-0.453,0.785 (inactive),0.021,-0.116
COC(=O)c1nc2oc1CC[C@@H](CO)NC(=O)N(C)Cc1cnnn1C[C@H](Cc1ccccc1)NC2=O,-0.195,-0.328,-0.062,-0.135,-0.444,0.243,0.434,-0.988 (inactive),-1.08,-0.314
Cc1ccc(S[C@]2(C(=O)NCC(F)(F)F)CC(=O)N(C3CCCCC3)[C@@H]2c2ccc(CO)cc2I)cc1,-0.203,0.0659,0.0464,0.594,1.18,0.405,1.18,-2.91 (inactive),0.233,0.213
COc1cccc(/C=C/C=O)c1,0.278,0.187,0.0726,0.505,0.367,-0.437,-0.443,1.02 (inactive),0.375,0.57
CCOC(=O)C[C@H]1[C@H](OC(=O)c2ccccc2-c2ccccc2)[C@@H](NC(=O)C2CCCCC2)c2cc(OCCCO)ccc2N1C(=O)Cc1ccc(OC)cc1,0.0253,0.154,-0.0636,0.253,0.231,-0.0991,-0.163,0.277 (inactive),0.169,-0.12
COc1ccc([Si](C)(C)[C@H]2[C@H](CCn3cc([C@H](O)c4ccccc4)nn3)O[C@@]3(C(=O)N(Cc4ccc(N5C(=O)c6cccc7cccc5c67)cc4)c4ccccc43)[C@@H]2C)cc1,0.193,-0.241,-0.159,0.595,-0.715,0.45,1.1,-3.35 (inactive),-0.403,-0.0994
NCCCCCNC(=O)[C@@H]1C[C@@H]2C(=O)NCC(=O)N2[C@@H]1c1cccc(OCCO)c1,-0.144,0.45,0.108,0.773,0.756,0.889,1.34,0.0981 (inactive),0.417,0.151

SMILES,composite z-score [1],composite z-score [2],composite z-score [3],composite z-score [4],composite z-score [5],composite z-score [6],composite z-score [7],z-score [8],composite z-score [9],composite z-score [10]
COc1cc2c(cc1O)C(C)N(Cc1ccc([N+](=O)[O-])o1)CC2 (stereo not given),0.182,0.731,-0.0138,1.15,1.3,1.53,1.08,0.11 (inactive),0.401,0.28
CN1C(=O)C2C=CC(C(O)c3ccccn3)N(N(c3ccccc3)c3ccccc3)C2C1=O (stereo not given),0.733,0.0014,0.0276,0.0491,0.594,0.899,0.622,0.164 (inactive),0.613,0.245
COc1ccc([Si](C)(C)[C@@H]2[C@@H](CC(=O)N3Cc4ccccc4C[C@H]3CO)O[C@]3(C(=O)N(C)c4ccccc43)[C@H]2C)cc1,0.279,0.56,0.0331,0.686,0.356,0.969,1.22,-4.24 (inactive),0.714,0.202
COc1ccc(CCN2C(=O)[C@@]3(Cc4ccccc42)c2ccccc2C(=O)N(Cc2ccccc2OC)[C@H]3c2ccc(CO)cc2)cc1,0.502,-0.277,0.0252,-0.0162,-0.779,-0.634,-0.322,-1.01 (inactive),-0.275,0.21
CC(C)(C)OC(=O)CC[C@]1(C(=O)NCC(O)CO)N=C(c2ccc(OCCCO)cc2)O[C@H]1c1ccccc1 (stereo not given in full),1.07,1.58,-0.0099,0.391,0.493,0.866,1.33,0.974 (inactive),0.36,-0.323
COCCOC(=O)N1C(=O)[C@@]2(c3cc(C#CC4=CCCCC4)ccc31)[C@H](c1ccccc1OCCO)N1[C@H](c3ccccc3)[C@H](c3ccccc3)OC(=O)[C@H]1[C@@H]2C(=O)Nc1nc2ccccc2s1,-0.19,-0.0036,-0.0398,0.359,1.23,0.953,1.08,1.41 (inactive),0.513,0.0373
COC(=O)c1ccc([C@H](NC(=O)c2ccco2)[C@]2(C)C[C@H]2C2CCCCC2)cc1,0.685,-0.462,-0.0301,-0.11,0.329,1.12,-0.808,-0.622 (inactive),0.488,2.5
CC(C)Cc1ccc(CN2CC[C@@H](NC(=O)Nc3ccccc3)C2)cc1,-0.0474,-0.0461,-0.173,0.118,-0.3,-0.54,-0.0603,-0.445 (inactive),-0.275,0.0505
C=CCC(OC(C)=O)[C@@H]1[C@@H](N(Cc2ccc(-c3cccc(C(F)(F)F)c3)o2)C(=O)c2ccc(-c3ccccc3)cc2)c2cc(OCCCO)ccc2N1C(=O)c1ccc2ccccc2n1 (stereo not given in full),-0.0375,-0.246,-0.0266,0.306,0.0588,0.0617,-0.385,-0.379 (inactive),0.77,-0.0237
CN(C)C(=O)[C@]1(CCS(=O)(=O)c2ccccc2)N=C(c2ccc(OCCCO)cc2)O[C@@H]1c1ccccc1N=[N+]=[N-],0.169,1.13,0.15,1.16,1.59,1.27,1.4,2.79 (inactive),1.84,0.155
Cc1ccc(S[C@]2(C(=O)O)CC(=O)N(Cc3cc(C(F)(F)F)cc(C(F)(F)F)c3)[C@@H]2c2ccc(CO)cc2)cc1,0.591,-0.378,-0.175,-1.71,-2.43,0.203,0.406,0.0661 (inactive),-0.395,-0.464
C=C(/C(=C/C[C@@H](OC(C)=O)c1cccc(OCCO)c1)c1cc(C(=O)OC)ccc1OC)C(C)C,-0.367,1.11,-0.0799,0.451,-0.114,-0.202,0.938,0.608 (inactive),0.313,0.0373
CC(C)(C)OC(=O)CC[C@@]1(C(=O)NCc2ccccc2)N=C(c2ccc(OCCCO)cc2)O[C@@H]1c1ccccc1N=[N+]=[N-],0.418,0.559,0.246,0.885,1.64,1.75,0.968,1.16 (inactive),1.13,0.0115
COCCCNC(=O)[C@]1(CCS(=O)(=O)c2ccccc2)N=C(c2ccc(OCCCO)cc2)O[C@@H]1c1ccccc1CN=[N+]=[N-],0.688,1.32,0.418,0.948,1.63,1.79,1.14,0.174 (inactive),1.44,-0.0518
CCCC[C@@H]1C[C@H]1[C@@H](NC(=O)Cc1ccccc1)c1ccc(-c2ccccc2)cc1,-0.153,0.0056,-0.0064,-0.165,0.61,0.212,0.386,0.0529 (inactive),0.482,-0.0237
CC(=O)NCCCC[C@@H]1NC(=O)[C@H]2C[C@@H](C(=O)NCCCC[N+](C)(C)C)[C@@H](c3cccc(OCCO)c3)N2C1=O,-0.188,1.86,-0.0319,1.23,0.165,0.4,1.14,0.647 (inactive),0.593,0.24
